Assay results as given in PubChem BioAssay (Tox21).
Results filed as inconclusive are left out. Calls of active or inactive are those of the source. Unless noted, the call rests on the fitted dose curve; in most records, active means well fitted curve in the direction sought with a large enough effect in the repeat runs; inconclusive means weak or mixed curves; inactive means no such curve, though single readings can be large; an effect the other way counts as inactive or inconclusive.

How the values were obtained:
[1] = qHTS assay for small molecule agonists of the p53 signaling pathway (AID 651631; calls by dose curve; further: nearly all actives have a fitted effect of over 15% in size)
Method in brief: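 Beta-lactamase reporter activity under p53 response elements was quantified in HCT-116 cells by FRET fluorescence, following 16 h incubation with test compounds at 37 °C and 2 h substrate development at room temperature.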

[2] = qHTS assay for small molecules that induce genotoxicity in human embryonic kidney cells expressing luciferase-tagged ATAD5 (AID 651632); further: nearly all actives have a fitted effect of over 15% in size
Method in brief: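 Luminescence read-out: after 16 hr compound exposure at 37C, ATAD5-luciferase HEK293T cells received Amplite, 30 min RT, then CCD imaging. A rise in signal marks genotoxic stress.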

[3] = qHTS assay for small molecule agonists of the p53 signaling pathway - cell viability (AID 651633; calls by dose curve;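 further: p53RE-bla HCT reporter cells with a stable beta-lactamase p53 reporter; series mostly up to about 83 µM; nearly all actives have a fitted effect of over 30% in size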)
Method in brief: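 p53RE-bla cells were treated with compound for 16 hours at 37 C. Cytotoxicity was then measured as CellTiter-Glo luminescence after 30 min at room temperature.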

[4] = qHTS assay for small molecules that induce genotoxicity in human embryonic kidney cells expressing luciferase-tagged ATAD5 - cell viability (AID 651634; calls by dose curve; further: nearly all actives have a fitted effect of over 25% in size)
Method in brief: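 HEK293T ATAD5-luc cells, 2,000/well; compound 15.5 hr, 37C/5% CO2; CellTiter-Fluor 30 min, 37C; fluorescence read.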

[5] = qHTS assay for small molecule disruptors of the mitochondrial membrane potential - cell viability (AID 720634; calls by dose curve;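 further: human HepG2 liver cancer cells; series mostly up to about 83 µM; nearly all actives have a fitted effect of over 20% in size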)
Method in brief: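 Luminescence from CellTiter-Glo (ATP content) gave viability in HepG2 cells, read in the same wells as the MMP dye assay after 1 hr compound exposure at 37 C.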

[6] = qHTS assay to test for compound auto fluorescence at 590 nm (red) in HepG2 cells (AID 720674)
Method in brief: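 Seeding: 2,000 HepG2 cells/well, MEM/10% FBS, overnight 37 C. Dosing: compound vs DMSO. Incubation: 1 hr, 37 C, 5% CO2. Read: fluorescence 540 ex/590 em, Rose Bengal sodium as red reference.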

[7] = qHTS assay to test for compound auto fluorescence at 535 nm (green) in HepG2 cells (AID 720675)
[8] = qHTS assay to test for compound auto fluorescence at 460 nm (blue) in HEK293 cells (AID 720678)
Method in brief: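 Intrinsic compound fluorescence is recorded in live HEK293 cultures after overnight incubation at 37C, 5% CO2, using excitation 405 nm and emission 460 nm. Values are referenced to triamterene.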

[9] = qHTS assay to test for compound auto fluorescence at 590 nm (red) in HEK293 cells (AID 720679)
Method in brief: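 Red autofluorescence, HEK293 cells: 2,000 cells/well; attach 4-5 hr 37C; add 23 nL cpd or DMSO; incubate o/n 37C 5% CO2; read Ex540/Em590; Rose Bengal sodium reference.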

[10] = qHTS assay to test for compound auto fluorescence at 535 nm (green) in HEK293 cells (AID 720680)
[11] = qHTS assay to test for compound auto fluorescence at 460 nm (blue) in HEK293 cell free culture (AID 720681)
Method in brief: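 Compounds were added to cell-free DMEM with 10% FBS and fluorescence read directly. The blue channel used 405 nm excitation and 460 nm emission, with triamterene as the reference fluorophore.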

[12] = qHTS assay to test for compound auto fluorescence at 535 nm (green) in HEK293 cell free culture (AID 720682)
Method in brief: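 Each library compound, or DMSO control, is added by pintool to medium alone, comprising DMEM and 10% FBS. Emission at 535 nm following 485 nm excitation is quantified against fluorescein.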

[13] = qHTS assay to test for compound auto fluorescence at 590 nm (red) in HEK293 cell free culture (AID 720683)
Method in brief: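 Cell-free wells of DMEM with 10% FBS received compound, and intrinsic fluorescence was read at excitation/emission 540/590 nm. Values expressed as equivalence to Rose Bengal sodium.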

[14] = qHTS assay to test for compound auto fluorescence at 590 nm (red) in HepG2 cell free culture (AID 720684)
Method in brief: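 Auto fluorescence equivalency versus Rose Bengal sodium, red channel Ex/Em 540/590 nm; compounds in cell-free MEM/10% FBS; DMSO vehicle control.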

[15] = qHTS assay to test for compound auto fluorescence at 460 nm (blue) in HepG2 cell free culture (AID 720685)
Method in brief: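 Cell-free plates of MEM plus 10% FBS received 23 nL compound or DMSO vehicle; blue-channel (405/460 nm) intensity scored against triamterene as reference fluorophore.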

[16] = qHTS assay to test for compound auto fluorescence at 535 nm (green) in HepG2 cell free culture (AID 720686)
[17] = qHTS assay to test for compound auto fluorescence at 460 nm (blue) in HepG2 cells (AID 720687)
Method in brief: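 HepG2 cells in MEM with 10% FBS, attached overnight at 37 C, were exposed to compound or DMSO for 1 hr at 37 C, 5% CO2. Blue fluorescence was read at 405/460 nm, with triamterene as reference fluorophore.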

[18] = target: Glucocorticoid receptor (Homo sapiens) (UniProt P04150); assay: qHTS assay to identify small molecule agonists of the glucocorticoid receptor (GR) signaling pathway (AID 720691; active means well fitted activation curve with a large enough effect in the signal ratio in the repeat runs, not every such curve was filed as active; the % refers to the signal ratio)
Method in brief: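 HeLa GR-bla reporter line; cells pre-incubated 4 h, compound in DMSO 18 h at 37 C; LiveBLAzer B/G FRET substrate 2 h RT; fluorescence intensity read-out.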

[19] = target: Glucocorticoid receptor (Homo sapiens) (UniProt P04150); assay: qHTS assay to identify small molecule antagonists of the glucocorticoid receptor (GR) signaling pathway (AID 720692; active means well fitted inhibition curve with a large enough effect in the signal ratio in the repeat runs, not every such curve was filed as active; the % refers to the signal ratio)
Method in brief: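 Read-out: beta-lactamase FRET substrate fluorescence, 2 h at room temperature, in HeLa cells stably carrying a GRE-driven bla reporter. Compounds were co-incubated with 5 nM dexamethasone agonist (final) for 18 h at 37 C.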

[20] = qHTS assay for small molecule disruptors of the mitochondrial membrane potential (AID 720635)
Method in brief: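 HepG2 cells exposed to compound 1 hr at 37C, then Mito-MPS dye 30 min. Ratio read of aggregate (540/590 nm) versus monomer (490/535 nm) fluorescence.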

Measured: Potency

Chain of Glucocorticoid receptor (Homo sapiens) (P04150 whole entry, looked up): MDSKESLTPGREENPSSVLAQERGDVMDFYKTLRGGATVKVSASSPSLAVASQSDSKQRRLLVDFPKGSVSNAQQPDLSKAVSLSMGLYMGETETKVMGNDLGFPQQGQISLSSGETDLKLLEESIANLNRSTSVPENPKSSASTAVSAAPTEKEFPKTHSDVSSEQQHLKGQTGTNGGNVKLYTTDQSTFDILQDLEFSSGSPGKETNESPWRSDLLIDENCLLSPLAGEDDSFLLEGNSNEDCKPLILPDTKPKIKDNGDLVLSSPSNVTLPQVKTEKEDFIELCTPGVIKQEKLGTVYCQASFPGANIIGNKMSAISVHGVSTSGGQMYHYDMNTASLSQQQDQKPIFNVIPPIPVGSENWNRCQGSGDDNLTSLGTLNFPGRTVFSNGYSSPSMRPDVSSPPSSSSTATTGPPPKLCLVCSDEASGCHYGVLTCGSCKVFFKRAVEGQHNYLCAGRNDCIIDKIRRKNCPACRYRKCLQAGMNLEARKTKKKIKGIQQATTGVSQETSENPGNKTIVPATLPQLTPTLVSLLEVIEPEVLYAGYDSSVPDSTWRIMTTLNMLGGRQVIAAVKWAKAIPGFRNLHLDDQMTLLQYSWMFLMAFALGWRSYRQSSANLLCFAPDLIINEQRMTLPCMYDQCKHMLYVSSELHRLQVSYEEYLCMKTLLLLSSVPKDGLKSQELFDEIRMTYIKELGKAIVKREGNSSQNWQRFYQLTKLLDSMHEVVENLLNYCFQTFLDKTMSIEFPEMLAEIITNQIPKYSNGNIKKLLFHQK

Cc1ncc(CSSCc2cnc(C)c(O)c2CO)c(CO)c1O
not listed: [20]
inactive: all other assays above

OC1OC[C@@H](O)[C@H](O)[C@H]1O (stereo not given in full)
not listed: [3] | [18] | [19] | [20]
inactive: all other assays above

CN(C)N=Nc1ccccc1
not listed: [4] | [18] | [19] | [20]
inactive: all other assays above

CC(C)=CC(=O)O
not listed: [1] | [18] | [19]
inactive: all other assays above

COc1cc(C)cc(O)c1
not listed: [1] | [19]
inactive: all other assays above

CO
not listed: [2] | [5] | [18] | [19] | [20]
inactive: all other assays above

CC/C=C\CCCCO
not listed: [3] | [18] | [19] | [20]
inactive: all other assays above

COc1cc(CCC(C)=O)ccc1O
not listed: [3] | [20]
inactive: all other assays above
